Bioassay records from PubChem BioAssay.
ELG1 genotox – genotoxicity induction in ELG1-luciferase HEK293T cells; HEK293T ELG1-luciferase reporter, luminescence, 16 h; Potency, µM (titrated, usually from 46 µM), actives largely listed as activators; 330,000 compounds, 1.3% hits; AID 504466; note: nearly all actives have a fitted effect of over 60% in size
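After overnight (16 hr) compound treatment at 37 °C, ELG1-luciferase HEK293T cells were lysed with ONE-Glo; luminescence quantified 30 min later at room temperature.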
SMN2 splice enh – enhancers of SMN2 splice variant expression; HEK293 SMN2-luciferase splicing reporter, luminescence, 30-36 h; Potency, µM (series often up to 46.1 µM), actives largely listed as activators; 210,000 compounds, 2.8% hits; note: nearly all actives have a fitted effect of over 55% in size
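qHTS luciferase splicing reporter: luminescence rises when SMN2 exon 7 is included in transfected HEK293 cells. Compound exposure lasted 30-36 h at 37C, with 4.5 mM final sodium butyrate as control, followed by a ONE-Glo read.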
FLuc counter – counter-screen for miR-21 project: firefly luciferase inhibitors or activators. P08659. purified FLuc, Km substrates, luminescence inhibition. 360,000 compounds, 6.9% hits. AID 588342. Potency, µM (titrated, usually from 57.5 µM), hits mostly inhibitors; note: nearly all actives have a fitted effect of over 55% in size
Target sequence (P08659 whole entry, looked up): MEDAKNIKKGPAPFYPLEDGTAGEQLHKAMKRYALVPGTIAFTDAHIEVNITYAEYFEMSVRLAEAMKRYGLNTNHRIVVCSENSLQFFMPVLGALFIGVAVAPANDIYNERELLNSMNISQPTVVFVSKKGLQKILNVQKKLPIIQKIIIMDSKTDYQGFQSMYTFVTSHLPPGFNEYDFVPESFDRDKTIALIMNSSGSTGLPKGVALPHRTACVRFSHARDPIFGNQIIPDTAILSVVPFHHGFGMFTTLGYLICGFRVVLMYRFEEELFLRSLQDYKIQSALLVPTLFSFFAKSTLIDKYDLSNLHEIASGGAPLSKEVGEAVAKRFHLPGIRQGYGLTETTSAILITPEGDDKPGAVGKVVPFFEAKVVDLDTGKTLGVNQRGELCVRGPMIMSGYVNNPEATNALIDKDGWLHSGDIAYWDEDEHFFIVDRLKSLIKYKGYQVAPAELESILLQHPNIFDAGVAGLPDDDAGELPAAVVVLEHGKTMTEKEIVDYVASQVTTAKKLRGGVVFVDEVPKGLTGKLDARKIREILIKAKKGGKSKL
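Biochemical qHTS of compounds, final roughly 60 µM downward over six points, against 10 nM purified firefly luciferase using Km concentrations of substrates (10 uM D-luciferin, 10 uM ATP) in Tris acetate pH 7.5 buffer; luminescence output.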
NPC1 promoter act – NPC1 promoter activation; Huh7 NPC1 promoter luciferase reporter, 24 h; Potency, µM (highest dose often 9.22 µM), actives largely listed as activators; 320,000 compounds, 2.4% hits; AID 485313; note: nearly all actives have a fitted effect of over 60% in size
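NPC1 promoter–luciferase Huh7 cells; 24 h compound; luminescence.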
Rab9 prom act – activates the Rab9 promoter. Huh7 Rab9 promoter-luciferase reporter, luminescence, 24 h. Potency, µM (top dose mostly 9.22 µM), hits mostly activators. 320,000 compounds, 2.8% hits; note: nearly all actives have a fitted effect of over 60% in size
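Luciferase signal after 10 min detection reagent at ambient indicates Rab9 promoter upregulation; stably transfected Huh7 cells were treated 24 h with compound in DMSO at 37 °C, 5% CO2.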
A number is an active result; . = inactive; ? = inconclusive; / = not tested or not shown; [ ] = another dose, or the depositor's remark. In the library only some 7.5% were active in any assay of this set; here they are far more common. Calls come from the whole dose curve; as a rule, active = well fitted curve in the direction sought with a large enough effect; inconclusive = small, poorly fitted or top-dose-only effect, or another doubt; inactive = no such curve, though single readings can be large; an effect the other way counts as inactive or inconclusive.

SMILES	ELG1 genotox	SMN2 splice enh	FLuc counter	NPC1 promoter act	Rab9 prom act
CCCN(C(=O)c1ccco1)c1nnc(-c2ccccc2C)s1	?	/	12µM	.	?
CCc1ccc(NC(=O)c2noc3c2CCc2ccccc2-3)cc1	?	.	11µM	.	?
Cc1ccn2cc(-c3cccc(S(=O)(=O)N4CCCCC4)c3)nc2c1	.	/	19µM	.	.
O=C(CCc1nc2ccccc2s1)N1CCN(S(=O)(=O)c2cccs2)CC1	.	.	.	.	.
Cc1ccc(NC(=O)c2ccco2)cc1C	?	15.8µM	9.53µM	2.82µM	3.98µM
COc1ccc(C(=O)OCC(=O)NC2CC2)cc1OC	.	/	.	.	.
O=C(COC(=O)C1CCN(S(=O)(=O)c2cccs2)CC1)Nc1ccccc1	.	.	.	.	.
O=C(CCN1C(=O)/C(=C/c2ccc(F)cc2)SC1=S)N[C@@H](CO)Cc1ccccc1	.	/	.	.	.
O[C@@H](COc1ccc(Cl)cc1Cl)CN1CCCC1	/	.[9.22 µM]	/	/	/
CCCCSc1nnc2n(-c3ccc(OC)cc3)c(=O)c3c4c(sc3n12)COC(C(C)C)C4 (stereo unspecified)	/	.	.	/	/
CCOC(=O)C1CCCN(C2=NC(=O)/C(=C/c3ccc(N(C)C)cc3)S2)C1 (stereo unspecified)	.	/	12µM	.	.
CC1=CC2C(C)(C)CC(=O)C[C@]2(C)CC1COc1ccc2c(c1)CC(=O)C=C2 (stereo partly specified)	/	.	/	/	/
N=C1S/C(=C\c2cccc3ccccc23)C(=O)N1c1ccc(F)cc1	.	.	.	.	.
c1cnc2c(OCc3cn4cccnc4n3)cccc2c1	?	.	?	.	.
CCN(CC)CC[n+]1ccc2c(C)c3[nH]c4ccccc4c3c(C)c2c1	/	.[9.22 µM]	/	/	/
COc1cccc(/C=N/Nc2nc3ccccc3[nH]2)c1O	?	/	2.7µM	.	.
O=C(COC(=O)c1ccccc1F)c1ccc(-n2nncc2-c2ccco2)cc1	.	.	12µM	.	.
COc1ccc(/C=N/NC(=O)c2sc(C)nc2C)cc1	.	.	?	.	.
O=C(NCCc1ccccc1)c1ccc2c(c1)nc1n2CCOC1	/	/	5.36µM	/	/
O=C(CCNc1ccccc1)c1cccc([N+](=O)[O-])c1	.	/	.	.	.
O=C(N/N=C/c1ccc[nH]1)c1sc2ccccc2c1Cl	.	.	7.57µM	.	.
CCn1cc(C(=O)O)c(=O)c2cnc(N3CCN(C(=S)NC(=O)c4ccc(OC)cc4)CC3)nc21	.	/	.	.	.
O=C(Nc1ccc2c(c1)OCCO2)c1ccc(CN2CCOCC2)cc1	.	.	11µM	.	3.5µM
CCOC(=O)/C(N=Nc1ccc2c(c1)OCO2)=C(\C)O	?	11.2µM	13.5µM	3.98µM	2.51µM
O=C(CN1c2cccc3cccc(c23)S1(=O)=O)NCc1ccc(F)cc1	.	/	/	/	/
SMILES	ELG1 genotox	SMN2 splice enh	FLuc counter	NPC1 promoter act	Rab9 prom act
NNc1nc(-c2ccccc2Cl)nc2ccccc12	.	/	.	.	.
Cc1ccc(NC(=O)COC(=O)CCc2ccccc2)c(Cl)c1	.	/	17µM	.	.
CCCCCCN1Cc2ccccc2C1	.	.	.	.	.
CNc1ncc(C(=O)c2ccc(-c3ccccc3)cc2)s1	?	/	3µM	2µM	2.5µM
Cc1cnc(CNc2ncnc3ccc(-c4ccccc4C#N)cc23)cn1	/	.	/	/	/
O=C(/C=C/c1ccc([N+](=O)[O-])cc1)Nc1cccc(S(=O)(=O)NC2=NCCCCC2)c1	.	/	/	/	/
Cc1cccc(-c2ocnc2C(=O)Nc2ccccc2NC(=O)c2ccccn2)c1	.	/	13µM	.	.
CCOc1ccc(OC(=O)c2cn(-c3ccc(C)cc3)c(=O)c3ccccc23)cc1	/	/	.	/	/
Cc1ccc(NC(=O)c2cccc(S(=O)(=O)N3CCN(C)CC3)c2)cc1F	.	/	.	.	.
O=C(OCC(=O)N1CCCC1)c1cccc(Br)c1	?	/	.	.	.
O=C(c1cc(COc2c(F)cccc2F)on1)N1CCC(c2ccncc2)CC1	.	/	.	.	.
COc1ccc(-c2cn3cccnc3n2)cc1Br	?	?	19µM	.	.
Cn1c(=O)c(C(=O)Nc2ncccc2O)c(O)c2ccccc21	?	.	?	3.2µM	?
C/C(=N/NC(=O)c1ccco1)c1cccc(NC(=O)c2ccc(C)s2)c1	.	?	4.8µM	.	.
Cc1ccc2oc(C(=O)NCCC3CCCCO3)c(C)c2c1 (stereo unspecified)	3.7µM	/	2.7µM	0.56µM	0.45µM
O/N=C/c1ccccc1OCc1ccccc1F	.	.	.	.	.
O=C(O)c1cccc(-c2ccc(/C=N/Nc3ccc([N+](=O)[O-])cc3)o2)c1	.	/	11µM	.	.
CC(C)(C)c1ccc(/C=C2/SC(N3CCCC3)=NC2=O)cc1	.	/	12µM	.	.
Cc1ccc(-c2ccc(C(=O)O)[nH]2)cc1	.	.	19µM	.	.
CCC(=O)NC(=S)Nc1ccc(-c2nc3ccccc3s2)cc1	?	5µM	0.76µM	0.45µM	1.6µM
C[C@@H]1CN([C@@H](C)CO)C(=O)c2cc(NC(=O)Nc3ccccc3)ccc2O[C@H]1CN(C)C(=O)Nc1cccc2ccccc12	.	/	/	/	/
COc1cc(-c2cc(OC)c3c(C)oc(C)c3c(=O)c2)ccc1OC(=O)c1cccc(C)c1	/	/	.	/	/
CCn1c(CC(=O)Nc2ccccc2)nnc1SCC(=O)Nc1nnc(C)s1	.	/	.	.	.
CCOc1ccc(CCNC(=O)c2ccc(CS(=O)Cc3cccc(Cl)c3)o2)cc1 (stereo unspecified)	.	/	16.9µM	.	.
CCOc1ccc(OCc2ccc(C(=O)O)o2)cc1	?	0.89µM	3.4µM	?	0.28µM
SMILES	ELG1 genotox	SMN2 splice enh	FLuc counter	NPC1 promoter act	Rab9 prom act
CCOc1ncccc1C(=O)OCC(=O)Nc1ccc2c(c1)CCC2	.	/	/	/	/
Cc1ccc(Cl)cc1-n1ncc2c(Nc3cccc(C)c3C)ncnc21	/	/	.	/	/
O=C(/C=C/c1ccccc1Cl)Nc1cccc(O)c1	?	?	1.07µM	?	?
O=C(CN1C(=O)NC2(CCCC2)C1=O)N1CCc2ccccc2C1	.	.	.	.	.
COc1ccc(C(=O)Nc2ccc3ccccc3c2)c(OC)c1	2.1µM	/	0.85µM	3.5µM	?
COc1cc(-c2nnc(SCc3c(F)cccc3Cl)o2)cc(OC)c1OC	.	.	.	.	.
O=C(O)CN1C(=O)C2C3CC(C2C1=O)C1C(c2ccc(F)cc2)c2sc(=O)[nH]c2SC31 (stereo unspecified)	.	.	.	.	.
Cc1ccc(NC(=O)c2cc3nc(C)cc(C)n3n2)cc1	1.5µM	11µM	4.8µM	0.63µM	0.89µM
Cc1nc(NC(=O)C2CCCC2)sc1Cc1ccc2c(c1)OCO2	.	?	16.9µM	.	?
COc1ccc(Cl)cc1NC(=O)CSc1nnc2[nH]c(=O)cc(-c3ccccc3)n12	/	/	1.2µM	/	/
COc1ccc(C(=O)C2CCCN(Cc3ccc4nonc4c3)C2)c(OC)c1 (stereo unspecified)	.	/	.	.	.
CN=C1S/C(=C\c2ccc(N3CCCC3)c(F)c2)C(=O)N1C	?	?	4.8µM	.	?
Cc1ccc(C(=O)n2cnc3ccccc32)cc1C	.	/	12µM	.	.
O=C(O)c1cccc(NC(=O)c2ccc(Cl)c(S(=O)(=O)N3CCCCCC3)c2)c1	2.31µM	8.91µM	0.107µM	0.316µM	0.355µM
Cc1ccc2nsnc2c1NC(=O)COc1ccccc1	.	.	.	.	.
O=C(NC(Cc1ccccc1)C(=O)O)/C(=C/c1cccc([N+](=O)[O-])c1)NC(=O)c1ccco1 (stereo unspecified)	.	/	.	.	.
O=C(O)CN1C(=O)/C(=C\c2cccc(OCc3ccccc3)c2)SC1=S	.	/	15µM	.	.
O=[N+]([O-])c1cccnc1N/N=C/c1ccccc1O	?	.	?	.	?
COc1ccc(/C=C2\Oc3cc(OCC(=O)N4CCC[C@H]4CO)ccc3C2=O)c(OC)c1	.	/	13µM	.	.
